Laboratory results published in PubChem BioAssay AID2549 (National Center for Advancing Translational Sciences (NCATS), 2010).
About 1,300 (0.54%) of roughly 240,000 compounds were called active. Another 1% or so got no clear call; they are omitted. The sample holds actives, similar compounds and a random draw of the others, so the mix is not that of the screen. Calls come from the whole dose curve; as a rule, active = well fitted inhibition curve with a large enough effect; inconclusive = small, poorly fitted or top-dose-only effect; inactive = flat fitted curve, though single readings scatter.

What follows are molecules tested against ATP-dependent DNA helicase Q1 (Homo sapiens) (UniProt P46063) (assay: qHTS Assay for Inhibitors of RecQ-Like Dna Helicase 1 (RECQ1)). Conditions: RECQ1 DNA unwinding, red fluorescence kinetic read; series mostly up to 57.3 µM.
Text: Survival of cells and the faithful propagation of the genome depend on elaborate mechanisms of detecting and repairing DNA damage. Treatment of advanced cancer relies on radiation therapy or chemotherapy, which kill cancer cells by causing extensive DNA damage. It is often found, that cancer cells develop resistance to therapy through enhanced activity of DNA repair functions; this has led to an increased interest in developing drugs that interfere with DNA repair, which could sensitize cancer cells to conventional therapy.
This validation qHTS assay pertains to human RECQ1, which is important in resolving abnormal DNA structures formed during replication or homologous recombination. Shutting down the expression of RECQ1 leads to chromosomal instability and higher radiation sensitivity in cultured cells.
The validation assay was a fluorescence quenching based kinetic qHTS for RECQ1 Helicase DNA unwinding. The activity was measured as ATP-dependent separation of a 20-bp DNA duplex extended by 30-nt single-stranded tails (forked duplex). The forked DNA substrate was tagged with rhodamine fluorophore (carboxytetramethyl rhodamine, TAMRA) and BHQ-2 (Black Hole Quencher 2) dark quencher. Strand separation results in an increase in the fluorescence of TAMRA (excitation 525 nm, emission 598 nm). This substrate construct operates in a red-shifted region where very few compound library members have been noted to fluoresce (PubChem AIDs 593 and 594). An additional feature of the assay is the inclusion of 2.5 ug/ml poly (dIdC), to reduce interference by compounds such as DNA intercalators, a major source of false inhibitors.
Opher Gileadi, Structural Genomics Consortium, University of Oxford
Screening Center PI: Austin, C.P.
Screening Center: NIH Chemical Genomics Center [NCGC]
Three uL of reaction buffer (25 mM Tris-HCl (pH 8.0), 5 mM NaCl, 2 mM MgCl2, 1mM DTT, 0.01% Tween- 20, and 2.5 ug/ml poly(dI-dC), including enzyme (50 nM RECQ1T1), were dispensed into a 1536-well Greiner black assay plate via solenoid-valve based nanoliter dispensers. Compounds (23 nl each in columns 5-48) and control (23 nl each in column 2 as dose-response) were transferred via a Kalypsys pintool equipped with a 1536-pin array. The plates were incubated for 15 min at room temperature, and then 1 ul of substrates (200 nM DNA and 2 mM ATP, final concentrations) was added to start the reaction. The plate was transferred into a ViewLux high-throughput CCD imager where the reaction progress was measured in a discontinuous kinetic mode (two reads spaced 2 hours apart, with intermediate room temperature incubation of the covered assay plate) by using standard red-fluorescence optics (excitation filter 525 nm, emission filter 598 nm). Enzyme-free and vehicle (DMSO) controls were included for signal normalization.
Note: nearly all actives have a fitted effect of over 30% in size.
Potency is the fitted concentration of half-maximal effect.

Chain of ATP-dependent DNA helicase Q1 (Homo sapiens) (P46063 whole entry, looked up): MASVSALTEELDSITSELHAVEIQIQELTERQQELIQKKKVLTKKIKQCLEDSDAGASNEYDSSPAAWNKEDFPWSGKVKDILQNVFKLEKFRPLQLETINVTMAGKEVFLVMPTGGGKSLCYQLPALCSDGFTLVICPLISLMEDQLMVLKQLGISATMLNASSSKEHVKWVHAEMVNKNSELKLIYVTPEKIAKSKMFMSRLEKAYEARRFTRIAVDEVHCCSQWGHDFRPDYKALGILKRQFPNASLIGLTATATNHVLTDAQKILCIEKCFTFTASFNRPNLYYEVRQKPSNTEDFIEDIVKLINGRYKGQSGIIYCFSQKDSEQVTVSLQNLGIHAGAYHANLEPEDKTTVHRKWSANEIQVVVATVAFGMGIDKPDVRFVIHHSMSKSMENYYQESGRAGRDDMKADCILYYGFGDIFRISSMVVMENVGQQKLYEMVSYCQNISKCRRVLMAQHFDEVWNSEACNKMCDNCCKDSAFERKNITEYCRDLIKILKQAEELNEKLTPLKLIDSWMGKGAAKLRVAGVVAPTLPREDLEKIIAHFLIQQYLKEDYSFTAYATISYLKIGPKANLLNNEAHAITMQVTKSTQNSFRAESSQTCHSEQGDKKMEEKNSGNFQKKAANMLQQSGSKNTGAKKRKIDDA

Potency, inactive:
COc1cccc(-c2cc(=O)c3cc(NC(=O)c4ccc(C)cc4)ccc3[nH]2)c1
C=C1CCN(C(CC(C)C)C(=O)NCc2cc(OC)c(OC)c(OC)c2)S(=O)(=O)c2ccccc21 (stereo not given)
CCOC(OCC)OCC
Cc1c(Cl)cccc1NC(=O)CC1SC(=NCC2CCCO2)NC1=O (stereo not given)
COc1ccc(NC(=O)Nc2ccc3nsnc3c2)cc1
CCCn1c(C(O)c2ccc(OCC)cc2)nc2ccccc21 (stereo not given)
O=C1OCCN1C(=O)[C@H]1[C@H](c2ccc(F)cc2)C(c2ccccc2)=NN1c1ccc(Br)cc1
Cc1cc(C)c(OCC(=O)N/N=C/c2ccco2)c(C)c1
O=C(NCc1ccccc1)C1=C[C@H](C2CC2)C[C@H](OCc2ccc(CO)cc2)O1
Cc1ccc(-n2nc3c(c2NC(=O)c2ccc4c(c2)OCO4)CSC3)c(C)c1
Cc1cccc(NC(=O)CN2C(=O)c3ccccc3C2=O)c1C
CC(=O)Nc1ccc(S(=O)(=O)N2N=NC3C2C2CC4C3(CN(C(=O)OC(C)(C)C)S4(=O)=O)O2)cc1 (stereo not given)
COC(=O)C(CC(C)C)NS(=O)(=O)c1cc(Br)ccc1Br (stereo not given)
Cn1c2ccccc2c(=O)c2c(O)cccc21
O=C1C2C(c3ccccc3)CC=CC2C(c2ccoc2)N1Cc1ccccc1 (stereo not given)
COc1cc(OC)c2c(c1C(CCN1CCCCC1)c1ccc(N(C)C)cc1)OC(=O)CC2c1ccc(N(C)C)cc1 (stereo not given)
CNc1nnc(-c2ccco2)s1
CC(C)(C)N(Cc1ccccc1)C(=O)COC(=O)CCc1c[nH]c2ccccc12
CC(C)=CCN1CCC2(CCc3ccccc32)CC1
COc1cccc(C(=O)Nc2c3c(nn2-c2cccc(C)c2C)CS(=O)(=O)C3)c1OC
Brc1ccc(CSc2ccc(-c3ccco3)nn2)cc1
C/C=C(/C)C(=O)Nc1cccc(C2=NOC3(C2)C[C@@H](C(N)=O)N(C(=O)C2(C)CC2)C3)c1 (stereo not given in full)
Cc1cccc(N=C2NC(=O)/C(=C/c3cn(C)c4ccccc34)S2)c1
Cc1cc(Cl)ccc1NNC(=O)c1snnc1C
Oc1ccc(-c2c(-c3ccccc3)nn3c(C(F)(F)F)cc(C(F)(F)F)nc23)cc1
CCC(C)(C)NC(=O)c1cc([N+](=O)[O-])ccc1N1CCCCC1
C/C(=N\NC(=S)NCc1ccccc1)C1CCCCC1
Cc1cccc(C2c3[nH]c4ccccc4c3CCN2C(=O)c2cc(-c3cccn3C)n[nH]2)n1 (stereo not given)
CCOC(=O)CC1C(=O)NCCN1C(=O)COc1ccc(Br)cc1C (stereo not given)
NC(N)=N/N=C/c1ccc(Cl)c([N+](=O)[O-])c1
CCC1(CC)C(=O)C2=C3C1[C@H](C(=O)OC)C=C(C(=O)OC)C[C@H]3[C@H]1C(=O)N(Cc3ccccc3)C(=O)[C@H]1[C@H]2C (stereo not given in full)
CC1CCCC(NC(=O)COC(=O)[C@@H]2CC(O)CN2S(=O)(=O)c2ccc3c(c2)OCCO3)C1C (stereo not given in full)
COC(=O)c1ccc([C@@H](O)[C@H](C)C(=O)CC(=O)OC(C)(C)C)cc1
O=C(NN1C(=O)C2C(C1=O)C1C=CC2C12CC2)c1ccccc1Cl (stereo not given)
CCN=C1SC(CC(=O)Nc2ccc(C)cc2)C(=O)N1CC (stereo not given)
O=C1OCCN1C(=O)[C@H]1[C@H](c2ccccc2)C(c2ccc(F)cc2)=NN1c1ccccc1
C=CCNC(=S)NNC(=O)c1cc(Cl)ccc1OC
Cc1cccn2c(=O)c(/C=C3\SC(=S)N(CC(C)C)C3=O)c(NCCCOC(C)C)nc12
Cc1ccc(SCC(CC(C)C)N2CCN(CCc3ccccc3)CCC2=O)cc1 (stereo not given)
Fc1ccc(Cl)cc1-c1nc(Nc2ccncc2)c2nccnc2n1

Potency, active:
O=c1nc2s/c(=C\c3ccco3)c(=O)n2nc1Cc1ccccc1 5.01 µM
Oc1cc(O)c2c(c1)OC(c1ccc(O)c(O)c1)C(O)C2 (stereo not given) 14.1 µM
COc1ccc(Cl)cc1C(=O)NNC(=S)NC(=O)/C=C/c1ccco1 31.6 µM
CCOC(=O)CC1C(=O)NCCN1c1nc2c(C)cccn2c(=O)c1/C=C1\SC(=S)N(C(C)CC)C1=O (stereo not given) 35.5 µM
C[C@@H]1C(c2ccc(F)cc2)=NN(c2ccc(Br)cc2)[C@H]1C(=O)N1CCOC1=O 25.1 µM
COc1ccc(OCC(=O)Nc2nnc(-c3ccco3)s2)cc1 31.6 µM
Cc1ccc(N=C2NC(=O)/C(=C/C=C/c3ccco3)S2)cc1C 22.4 µM
Cc1ccc(-c2nc(SCC(=O)Nc3ccccc3OC(F)F)c3c(C)c(C(=O)O)sc3n2)cc1 25.1 µM
COc1ccc(NC(=O)CSc2nc(NS(=O)(=O)c3ccc(C)cc3)cc(=O)[nH]2)cc1 35.5 µM
O=C1OCCN1C(=O)[C@H]1[C@H](c2ccc(Cl)cc2)C(c2cccc(Cl)c2)=NN1c1ccc(Br)cc1 25.1 µM
